The text below walks through data of PubChem BioAssay.

Calls of active or inactive are those of the source. Cut-off read from the data, not from the text of the source: active = fold change permeability below about 0.7 or above about 1.3; inactive = in between.

The test is described as follows: compounds altering in vitro BBB leakiness – cell-based, FITC-avidin fluorescence, HTS, primary screen (AID 1963498). Note: test concentration not given here. The note with it: brain endothelial barrier, actives lie on both sides.
Take `C[N+]1(C)CCN(c2ccccc2)CC1`: the fold change permeability was 1.2 (inactive). With `CC1=NN=C(c2ccc(N)cc2)c2cc3c(cc2C1)OCO3` the figure was 1.1 (inactive); with `OCc1cnc[nH]1`, 1.1 (inactive); with `NCCc1c[nH]c2ccc(C(N)=O)cc12`, 1 (inactive). In the case of `Nc1ccc(CCN2CCN(c3cccc(C(F)(F)F)c3)CC2)cc1` it was 1.8 (active); in that of `Cc1nnc2n1-c1sccc1C(c1ccccc1)=NC2`, 1.1 (inactive); in that of `CC(C)=CCOc1c2occc2cc2ccc(=O)oc12`, 1.5 (active). In the case of `NC(=O)CN1CC(O)CC1=O` (stereo unspecified) it was 0.8 (inactive); in that of `C=CCN1C[C@H](C)N([C@H](c2ccc(C(=O)N(CC)CC)cc2)c2cccc(OC)c2)C[C@H]1C`, 0.7 (active). On to `CC(N)Cc1c[nH]c2ccc(O)cc12` (stereo unspecified), for which the fold change permeability is 0.8 (inactive). In the case of `CC(C)NC(C)Cc1ccc(I)cc1` (stereo unspecified) it was 1.8 (active); in that of `Cc1ncc(CNC(=O)N(CCCl)N=O)c(N)n1`, 0.9 (inactive); in that of `CC(CCc1ccccc1)NC(C)C(O)c1ccc(O)cc1` (stereo unspecified), 0.8 (inactive).

In the case of `NC(=NCCC[C@H](N)C(=O)O)N[N+](=O)[O-]`, the fold change permeability is 1 (inactive). With `CC(NC(C)(C)C)C(=O)c1cccc(Cl)c1` (stereo unspecified) the figure was 1 (inactive); with `Cc1cccc(C)c1NC(=O)CN1CCCC1=O`, 1 (inactive); with `CCc1c(C(=O)C(N)=O)c2c(OCC(=O)O)cccc2n1Cc1ccccc1`, 1.1 (inactive). Take `C[C@@H]1[C@@H]2Cc3ccc(O)cc3[C@@]1(C)CCN2CC1CC1`: the fold change permeability was 1.3 (active). In the case of `C[N+](C)(C)CC#CCOC(=O)Nc1cccc(Cl)c1` it was 0.9 (inactive); in that of `S=C(NC1CCCCC1)N1CCC(c2cnc[nH]2)CC1`, 1.6 (active). With `COc1cc(C(O)CN)ccc1O` (stereo unspecified) the figure was 0.9 (inactive); with `O=[N+]([O-])c1ccc2nc(N3CCNCC3)ccc2c1`, 1 (inactive); with `Clc1ccc(CO/N=C(\Cn2ccnc2)c2ccc(Cl)cc2Cl)c(Cl)c1`, 1.6 (active). In the case of `CNc1ccc2oc(C[C@H]3O[C@@]4(CC[C@H]3C)O[C@H]([C@H](C)C(=O)c3ccc[nH]3)[C@H](C)C[C@H]4C)nc2c1C(=O)O` it was 1.2 (inactive); in that of `NCCc1c[nH]c2ccc(O)cc12`, 1 (inactive). Take `C[N+]1(C)CCOC(O)(c2ccc(-c3ccc(C4(O)C[N+](C)(C)CCO4)cc3)cc2)C1` (stereo unspecified): the fold change permeability was 1.1 (inactive). With `Cc1cc([C@@H]2CCCN2C)on1` the figure was 1.1 (inactive); with `CC(C)(O)[C@@H]1C2OC(=O)C1[C@]1(O)C[C@H]3O[C@]34C(=O)O[C@H]2[C@]14C` (stereo partly specified) (tested in a mixture with another compound), 1.1 (inactive). As for `NCC(O)c1ccc(O)cc1` (stereo unspecified), the fold change permeability was 0.9 (inactive).

As for `C[N+]1(C)CCC(OC(=O)C(c2ccccc2)c2ccccc2)CC1`, the fold change permeability is 1.6 (active).

Take `CCCCCN(C)CCC(O)(P(=O)(O)O)P(=O)(O)O`: the fold change permeability was 1.8 (active).

In the case of `c1ccc(C2CC2)c(OCC2=NCCN2)c1`, the fold change permeability was 1 (inactive). In the case of `N=C(N)c1ccc(CS(=O)(=O)F)cc1` it was 1.2 (inactive); in that of `CC1OC1P(=O)(O)O` (stereo unspecified), 1.1 (inactive); in that of `CCCN1CCC[C@@H](c2cccc(O)c2)C1`, 1 (inactive). With `CC(=O)OCC1=C(C(=O)[O-])N2C(=O)[C@@H](NC(=O)CCC[C@@H](N)C(=O)[O-])[C@H]2SC1.[Zn+2]` the figure was 1 (inactive).
